ELG1 genotoxic: induces genotoxicity in HEK293T cells with luciferase-tagged ELG1. AID 504466. HEK293T ELG1-luciferase reporter, luminescence, 16 h. Potency, µM (top dose mostly 46 µM), for inactives: at the highest dose activity change, positive = activation, hits mostly activators. 1.3% of 330,000 active; note: % of control where 0% means no effect; nearly all actives have a fitted effect of over 60% in size
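Reporter readout depends on ELG1 protein level, which increases with genetic stress. After 16 hr compound exposure at 37 °C, luciferase activity was quantified using ONE-Glo.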
Luc counter: blocks Kinase-Glo luciferase, a counter-screen artifact. Potency, µM (top dose mostly 38.3 µM), for the others: at the top dose activity change, negative = inhibition, actives largely listed as inhibitors. Kinase-Glo luciferase, ATP luminescence, 8 min. 0.28% of 200,000 active. Q27757. AID 1379; note: % is set by controls: 0 for no effect and ±100 for the full control effect; nearly all actives have a fitted effect of over 60% in size
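Inhibition of Kinase-Glo luciferase light generation was assessed at 10 uM ATP in pH 7.2 imidazole buffer, with luminescence measured after eight minutes at ambient temperature.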
Rab9 promoter act: Rab9 promoter activation; Huh7 Rab9 promoter-luciferase reporter, luminescence, 24 h; Potency, µM (series often up to 9.22 µM), inactives show top-dose activation, negative = inhibition, usual class: activators; 2.8% of 320,000 active; AID 485297; note: % of control where 0% means no effect; nearly all actives have a fitted effect of over 60% in size
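Steps: seed 1500 Huh7 Rab9-luc cells per well, rest 2 h at 37 °C; add compound in DMSO; incubate 24 h; add luciferase reagent, 10 min ambient; read luminescence.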
FLuc counter: counter-screen for miR-21 project: firefly luciferase inhibitors or activators; P08659; purified FLuc, Km substrates, luminescence inhibition; Potency, µM (series often up to 57.5 µM), for the others: at the highest dose activity change, negative = inhibition, most hits filed as inhibitors; 6.9% of 360,000 active; AID 588342;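 note: plate controls were vehicle for no effect and reference inhibitor for full effect; nearly all actives have a fitted effect of over 55% in size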
Target sequence (P08659 whole entry, looked up): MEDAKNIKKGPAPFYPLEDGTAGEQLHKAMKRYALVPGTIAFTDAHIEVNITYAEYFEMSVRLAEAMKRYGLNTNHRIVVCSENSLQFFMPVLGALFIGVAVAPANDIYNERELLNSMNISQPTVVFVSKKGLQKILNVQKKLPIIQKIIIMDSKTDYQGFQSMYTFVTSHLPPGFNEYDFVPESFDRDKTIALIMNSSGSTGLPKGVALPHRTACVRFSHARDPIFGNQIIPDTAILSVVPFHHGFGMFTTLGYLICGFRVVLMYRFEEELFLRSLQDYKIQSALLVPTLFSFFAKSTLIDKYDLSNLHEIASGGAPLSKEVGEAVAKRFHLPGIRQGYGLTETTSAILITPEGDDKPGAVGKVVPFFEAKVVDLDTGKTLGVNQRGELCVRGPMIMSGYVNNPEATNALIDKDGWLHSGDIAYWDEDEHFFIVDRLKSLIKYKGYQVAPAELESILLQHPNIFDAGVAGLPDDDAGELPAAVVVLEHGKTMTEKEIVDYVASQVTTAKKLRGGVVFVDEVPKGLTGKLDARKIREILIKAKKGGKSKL
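Biochemical qHTS of compounds, final roughly 60 µM downward over six points, against 10 nM purified firefly luciferase using Km concentrations of substrates (10 uM D-luciferin, 10 uM ATP) in Tris acetate pH 7.5 buffer; luminescence output.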
NPC1 prom act: NPC1 promoter activation; AID 485313; Huh7 NPC1 promoter luciferase reporter, 24 h; 2.4% of 320,000 active; Potency, µM (highest dose often 9.22 µM), for the others: at the top dose activation, hits mostly activators; note: % of control where 0% means no effect; nearly all actives have a fitted effect of over 60% in size
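In 1536-well qHTS, Huh7 cells harboring an NPC1 promoter–luciferase construct received compound for 24 h; activation was quantified by luminescence following luciferase reagent addition.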
SMN2 splice up: increases expression of the SMN2 splice variant | 2.8% of 210,000 active | HEK293 SMN2-luciferase splicing reporter, luminescence, 30-36 h | Potency, µM (doses to about 46.1 µM), for inactives: at the top dose activity change, positive = activation, most hits filed as activators; note: % of control where 0% means no effect; nearly all actives have a fitted effect of over 55% in size
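HEK293 cells carry an SMN2 […]–luciferase reporter in which exon 7 inclusion puts luciferase in frame. Cells were plated 10-12 h before compound addition, then incubated 30-36 h at 37C. ONE-Glo luminescence was read; sodium butyrate at 4.5 mM final served as control.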
Starred values were filed as active, the others as inactive; ? = inconclusive; . = not tested or not shown; [ ] = dose if it differs, or a comment. Compounds with a hit are over-represented: about 7.3% of the library has one in this group of screens. Calls come from the whole dose curve; as a rule, active = well fitted curve in the direction sought with a large enough effect; inconclusive = small, poorly fitted or top-dose-only effect, or another doubt; inactive = no such curve, though single readings can be large; an effect the other way counts as inactive or inconclusive. Potency is the fitted concentration of half-maximal effect.

SMILES	ELG1 genotoxic	Luc counter	Rab9 promoter act	FLuc counter	NPC1 prom act	SMN2 splice up
COc1cc(/C=N\Nc2nc3ccccc3o2)cc(OC)c1OC	12%	-5%	24%	?	?	4%
O=C1/C(=C\c2ccc(Br)o2)Cc2ccccc21	?	-1%	2%	15µM*	0%	-25%
CC(=O)N/C(N)=N/c1nc(=O)c2ccccc2s1	18µM*	.	2.5µM*	13µM*	?	.
COC(=O)c1ccc2nc(NC(=O)CN3C(=O)CCC3=O)sc2c1	4%	-5%	3%	?	-3%	7%
Nc1ccc(C(=O)N/N=C/c2c[nH]c3ccccc23)cc1	6%	.	3%	13µM*	6%	.
Cc1ccc(NC(=O)CN2C(=O)NC(C)(c3ccc(Cl)cc3)C2=O)cc1 (configuration not stated)	-6%	.	-2%	1%	-3%	.
COc1ccc(/C(C)=N/Nc2nc3ccccc3n3cnnc23)cc1OC	-1%	.	9%	11µM*	4%	.
COc1ccccc1N/N=C/c1ccc2c(c1)OCO2	17%	-1%	1%	9.5µM*	10%	-15%
Fc1ccc(CSc2nnc(-c3ccncc3)o2)cc1	-21%	1%	2%	-2%	14%	-30%
Cc1ccc2nc(C)cc(Nc3ccc([N+](=O)[O-])cc3)c2c1	5.8µM*	-1%	-18%	1%	-21%	-108%
C=CCNC(=O)c1c(Br)cnn1-c1ccc(C)cc1	?	.	2.5µM*	19µM*	2.5µM*	.
CCOC(=O)c1c(C)[nH]c(C(=O)OCc2ccc(F)cc2)c1C	15µM*	.	1.6µM*	4.8µM*	2.2µM*	.
O=C(CSc1nccn1-c1ncc(C(F)(F)F)cc1Cl)c1ccc(Cl)cc1	33%	0%	3.5µM*	?	4µM*	7%
CN(CC(=O)Nc1ccc(Cl)cc1F)S(=O)(=O)c1ccc2c(c1)n(C)c(=O)c(=O)n2C	.	.	.	-3%	.	4%
COCCCNC(=S)NNC(=O)c1cc(-c2ccncc2)nc2ccccc12	8%	.	0%	8.5µM*	-1%	.
COC(=O)C(C)N1C(=O)S/C(=C/c2cc(C)n(C(C)C)c2C)C1=O (configuration not stated)	?	-3%	3.2µM*	13µM*	1%	14%
O=C(Cc1cccs1)N/N=C/C(Cl)=C/c1ccccc1	?	-4%	3.5µM*	-10%	?	?
CCn1cc2nc(SCc3cccc(C(F)(F)F)c3)n(Cc3ccc(C)cc3)c(=O)c2n1	.	.	.	-4%	.	.
COc1ccc2nc(Nc3ccccc3)sc2c1	22%	-11%	1.6µM*	1.5µM*	3.5µM*	11µM*
CCC(=O)Nc1cc(C(=O)OCC(=O)c2ccccc2)ccc1C	?	-2%	?	12µM*	?	.
COc1nc(-c2ccc(C)cc2)ccc1-c1noc(-c2ccc(C(C)(C)C)cc2)n1	.	.	.	0%	.	12%
CCc1ccc(-c2cn3c(n2)sc2cc(C(=O)NCCc4ccc(OC)cc4OC)ccc23)cc1	.	.	.	5%	.	.
COc1ccc(/C=N/Nc2ccccn2)cc1OC	?	.	?	7.6µM*	?	.
CCOc1ccc(NC(=O)N2CCN(S(=O)(=O)c3ccc4c(ccn4C)c3)CC2)cc1	.	.	.	-2%	.	.
CO/N=C/CC(=O)c1cnc(-c2ccc(Cl)cc2)s1	?	-4%	?	?	?	25µM*
SMILES	ELG1 genotoxic	Luc counter	Rab9 promoter act	FLuc counter	NPC1 prom act	SMN2 splice up
CCc1nnc(NS(=O)(=O)c2ccc(N=Cc3c(C)[nH]n(-c4ccc(C)c(C)c4)c3=O)cc2)s1	7%	2µM*	-2%	15µM*	-1%	?
CC(=O)Nc1cccc(OCc2cnc(Cl)s2)c1	13%	5%	6%	-20%	-2%	19%
COc1ccc(C(=O)c2cn(CC(=O)Nc3ccc4c(c3)OCCO4)c3ccc(OC)cc3c2=O)cc1	.	.	.	-16%	.	-15%
Cc1cc(N2CCN(C)CC2)nc2ccc(NC(=S)N3CCN(c4ccc(F)cc4)CC3)cc12	-3%	9%	-10%	0%	-8%	-22%
CC(C)(C)c1ccc(C(=O)OC/C(O)=C(\C#N)c2nc3ccccc3s2)cc1	-2%	0%	-4%	-7%	-1%	4%
CCCCN(CC)CCCNC(=O)CCN1N=C(c2ccc(OC)cc2)CCC1=O	.	.	.	2%	.	.
CCn1c(C)nc2cc(C(=O)OC(C(F)(F)C(F)F)C(F)(F)C(F)F)ccc21	16µM*	-3%	?	3.8µM*	?	-26%
O=C(Nc1ccc(Nc2ccccc2)cc1)c1ccccc1F	?	.	?	12µM*	?	.
c1ccc(-c2csc(Nc3cccnc3)n2)cc1	?	-2%	2.8µM*	11µM*	?	.
Cc1ccc2nc3c(cc2c1)c(NC(=O)c1ccccn1)nn3CC(C)C	-9%	1%	-2%	?	2%	9%
CCc1ccc(OCC(=O)NNC(=S)NC(=O)C2CC2)c(Br)c1	?	.	-2%	9.5µM*	-1%	.
COc1ccc(/C=C/C(=O)Nc2ccc3nc(N4CCC(C)CC4)cc(C)c3c2)cc1OC	.	.	.	-7%	.	-2%
c1ccc(SCCSc2ccccc2)cc1	.	.	.	.	.	4%
COc1ccc(C2(C)NC(=O)N(CC(=O)Nc3ccc(-c4nc5ccc(C)cc5s4)cc3)C2=O)cc1 (configuration not stated)	?	-3%	2.2µM*	3.4µM*	4µM*	7.1µM*
Cc1cccc(NC(=O)c2cnn3c2NC(=C2CC2)C=C3C(F)F)n1	.	.	.	4%	.	.
COc1ccccc1-c1cc2nc(C)c(CCC(=O)NCc3cccc(Cl)c3)c(C)n2n1	.	.	.	?	.	3%
Cc1cc(C)n(CCN(C)Cc2nc(Cc3ccccc3F)no2)n1	?	-28%	?	4.8µM*	?	.
Cc1c(OCc2nn[nH]n2)ccc2c3c(c(=O)oc12)CCCC3	-3%	-1%	-10%	21µM*	-4%	6%
CCOC(=O)CC(=O)CSc1nc2c(c(C)c1C#N)CCC2	1%	0%	6%	11µM*	23%	-6%
COc1c(C(=O)Nc2ccc(Cc3ccncc3)cc2)ccc2ccccc12	0%	2%	-4%	19µM*	4%	-54%
CCNc1nc(NCC)nc(N/N=C/c2ccc(OC)cc2)n1	-2%	.	-2%	-19%	0%	.
CCc1ccc(C(=O)NNC(=O)CN2C(=O)NC(CC)(c3ccccc3)C2=O)cc1 (configuration not stated)	1%	.	-1%	17µM*	5%	.
O=c1c[n+](CC[n+]2cc(=O)o[nH]2)[nH]o1	.	-7%[7.66 µM]	.	.	.	-14%[9.22 µM]

Compound activity: PubChem BioAssay, National Center for Advancing Translational Sciences (NCATS)
